Laboratory results: the supplement of paper PMC10338343
± gives the standard deviation.

test system: MILI (PIWIL2) piRISC loaded with L1MC piRNA (26 nt); assay: pre-steady-state target cleavage rate (min^-1); guide: L1MC piRNA 5'p-UAACUAAAUACUAUGCAAGCUGUAGG; MIWI and MILI are mouse PIWI proteins and EfPiwi is from a freshwater sponge; tags in brackets are library labels; higher = faster piRNA-guided slicing of the target; details: auxiliary factor: 500 nM mouse GTSF1
Method in brief: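 The pre-steady-state cleavage rate was obtained by Cleave-'n-Seq with a burst-and-steady-state fit. A transcribed, DNA-blocked target RNA library (0.1 nM) was mixed with 1 nM active affinity-purified piRISC carrying one synthetic guide, with or without 500 nM GTSF1 partner protein, in HEPES–potassium acetate buffer at 33 °C for 0–8 or 0–960 min. Uncleaved targets were sequenced and normalised to depth and to weakly complementary targets, with three trials pooled and k3 capped at 0.0001 min^-1.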

Sequence	pre-steady-state target cleavage rate
UCCUGGAUCAGCUUGCAUUGUAUUUACUUA	0.146 ± 0.027
UCCUGGAACAGCUUGCAUAGAAUUUACUUA	0.0289 ± 0.011
UCCUGGAACUCGUUGCAUAGUAUUUACAAA	0.0537 ± 0.013
UCCUCCUACAGCUUGCAUAGUAAAUAGAAA	0.0692 ± 0.02
UCCUGGAUCAGGUUCCAUAGUAUUUAGUUA	0.00709 ± 0.004
UCCUGGAUGUCGUUGCAUAGUAUUUAGCUUA	0.0208 ± 0.0083
UCCUGGUACAGCUUGCAUAGAAUUUUGUUA	0.0466 ± 0.016
UCCUGGAACAGCUUGCAAAGAAUUUAGUUA	0.102 ± 0.037
UCCUGGAACAGCUUGCAUAGAAUAUAGUUA	0.0426 ± 0.011
UCCUGGAUGUCGAUGCAUAGUAAUAAGUUA	0.00446 ± 0.0033
UCCUGGAUGUCCUAGCAUAGAAUUUAGUUA	0.00538 ± 0.004
UCCUGGAUGUCGAAGCAUAGUAUUUCGUUA	0.00855 ± 0.0046
UCCUGGAUCAGCUUGCAUAGUAUAAUGAAA	0.0691 ± 0.022
UCCUGGAACAGCUUGGAUAGUAUUUAGAAA	0.0385 ± 0.012
UCCUGGUACAGCUUGCAUUGUAUUUAGUAA	0.112 ± 0.024
UCCUCCUACAGCUUGCAUAGUUAUUUCAAA	0.0507 ± 0.016
UCCUGGAACAGCUUGCAAUGUAUUUAGAAA	0.0719 ± 0.018
UCCUGGAUCAGCUUGCAUAGUAUUAUGUAA	0.00562 ± 0.0035
UCCUGGAACAGCUUGCAAUCUAUUUAGUAA	0.025 ± 0.0099
UCCUGCUACAGCUUGCAUAGUAAAAAGAAA	0.0111 ± 0.0048
UCCUGGAACUGCUUGCAUAGUAUUUACAAA	0.0945 ± 0.022
UCCUGGAUGUCCUUGCAUAGAUAUUAGUUA	0.00447 ± 0.0038
UCCUCCUACAGCUUGCAUUCUAUUUAGUAA	0.0535 ± 0.017
UCCUGGAACAGCUUGGUUAGUAUUUAGAAA	0.16 ± 0.04
